According to PubChem BioAssay (Tox21):
Results filed as inconclusive are left out. Activity calls are given as the source filed them. Unless noted, the call rests on the fitted dose curve; in most records, active means well fitted curve in the direction sought with a large enough effect in the repeat runs; inconclusive means weak or mixed curves; inactive means no such curve, though single readings can be large; an effect the other way counts as inactive or inconclusive.

Columns and labels:
[1] = qHTS assay to identify small molecule agonists of the vitamin D receptor (VDR) signaling pathway - cell viability counter screen (AID 743224); further: on the % scale 0 is the no-effect control and ±100 the full control effect; nearly all actives have a fitted effect of over 50% in size
In short: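 Cells: VDR-bla, 2,000/well, settled 4 h. Treatment: compounds in DMSO, 16 h, 37C/5% CO2. Readout: CellTiter-Glo luminescence after 30 min RT.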

[2] = qHTS assay to identify small molecule antagonists of the vitamin D receptor (VDR) signaling pathway - cell viability counter screen (AID 743225); further: on the % scale 0 is the no-effect control and ±100 the full control effect; nearly all actives have a fitted effect of over 50% in size
In short: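 VDR-bla HEK 293T cells, 4 h pre-incubation at 37C, then compound plus 1-alpha,25-dihydroxyvitamin D3 (3 nM final) for 16 h. After the beta-lactamase FRET read, CellTiter-Glo was added to the same wells; luminescence after 30 min at room temperature.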

[3] = qHTS assay to identify small molecule agonists of the NFkB signaling pathway (AID 1159509; active means well fitted curve in the direction sought with a large enough effect in the signal ratio in the repeat runs, not every such curve was filed as active; the % refers to the signal ratio; further: on the % scale 0 is the no-effect control and ±100 the full control effect)
In short: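 Readout: FRET fluorescence, 405 nm excitation, 460/530 nm emission; beta-lactamase expression disrupts FRET. Cells: ME-180 stably carrying NF-kB-driven bla reporter. Compound exposure 5 hr, 37 C, 5% CO2.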

[4] = qHTS assay to identify small molecule agonists of the NFkB signaling pathway - cell viability counter screen (AID 1159515; calls by dose curve; further: on the % scale 0 is the no-effect control and ±100 the full control effect; nearly all actives have a fitted effect of over 55% in size)
In short: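 Cells are seeded (2,000 NFkB-bla ME-180 per well), rested overnight, and dosed with DMSO-dissolved compounds for 5 hr at 37 C. Viability is then read by CellTiter-Glo luminescence after 30 min at room temperature.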

[5] = qHTS assay to identify small molecule agonists of the endoplasmic reticulum stress response signaling pathway (AID 1159516; active means well fitted activation curve with a large enough effect in the signal ratio in the repeat runs, not every such curve was filed as active; the % refers to the signal ratio; further: on the % scale 0 is the no-effect control and ±100 the full control effect)
In short: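 Cells are seeded at 1,500 per well and incubated overnight. Compounds in DMSO are added for 5 hr at 37 C, then beta-lactamase FRET substrate for 2 hr at room temperature, and fluorescence at 460 and 530 nm is measured.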

[6] = qHTS assay to identify small molecule agonists of the endoplasmic reticulum stress response signaling pathway - cell viability counter screen (AID 1159517; calls by dose curve;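 further: HeLa cells carrying an ER stress response element beta-lactamase reporter; on the % scale 0 is the no-effect control and ±100 the full control effect; nearly all actives have a fitted effect of over 50% in size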)
In short: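 Cytotoxicity of test compounds toward ESRE-bla HeLa cells was assessed after 5 hr exposure. The luminescent CellTiter-Glo signal was measured 30 min after reagent addition.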

[7] = qHTS assay to identify small molecule antagonists of the retinoid-related orphan receptor gamma (ROR-gamma) signaling pathway - cell viability counter screen (AID 1159520); further: on the % scale 0 is the no-effect control and ±100 the full control effect; nearly all actives have a fitted effect of over 50% in size
In short: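 Tet-on ROR gamma CHO cells (1,000/well) were plated 4 hr, given compounds in DMSO for 2 hr at 37 C, then induced with 1 uM final doxycycline for 16 hr. Viability was read as ATP by CellTiter-Glo luminescence after 30 min.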

[8] = qHTS assay to identify small molecule agonists of the AP-1 signaling pathway - cell viability counter screen (AID 1159525; calls by dose curve; further: nearly all actives have a fitted effect of over 55% in size)
In short: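 Each titration point was normalised to DMSO and tetra n-octyl ammonium bromide controls. The read was Cell Titer Glo luminescence after 30 min at RT, following 5 h compound exposure of ME-180 AP-1-bla cells at 37 °C.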

[9] = qHTS assay to identify small molecule agonists of the AP-1 signaling pathway (AID 1159526; calls by dose curve; further: on the % scale 0 is the no-effect control and ±100 the full control effect)
[10] = target: Retinoic acid receptor RXR-alpha (Homo sapiens) (UniProt P19793); test: qHTS assay to identify small molecule agonists of the RXR signaling pathway (AID 1159527; calls by dose curve; further: on the % scale 0 is the no-effect control and ±100 the full control effect; nearly all actives have a fitted effect of over 35% in size)
In short: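 GeneBLAzer RXR-alpha-UAS-bla HEK 293T cells in medium with 2% charcoal-stripped FBS, pre-incubated 5 hr at 37 C, then exposed to compounds 16 hr. Beta-lactamase reporter read by FRET substrate, 2 hr room temperature, 460/530 nm emission.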

[11] = qHTS assay to identify small molecule agonists of the RXR signaling pathway - cell viability counter screen (AID 1159529)
In short: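 RXR-alpha-UAS-bla HEK 293T cells in medium with 2% charcoal-stripped FBS were preincubated 5 hr, then exposed to compounds for 16 hr at 37 C. Viability was read as CellTiter-Glo luminescence after 30 min at room temperature.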

[12] = qHTS assay to identify small molecule antagonists of the retinoic acid receptor (RAR) signaling pathway (AID 1159552)
In short: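 RARE-luc C3RL4 cells; cpds + 1 uM (final) retinol, 6 hr, 37 C/5% CO2; luciferase reagent, 30 min RT, luminescence readout. Inhibitors of retinol-driven signal scored.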

[13] = qHTS assay to identify small molecule agonists of the retinoic acid receptor (RAR) signaling pathway (AID 1159553); settings: C3RL4 RARE luciferase reporter, agonist, 6 h; activation: at 73.3 µM (top of the series); further: potency means the concentration at half of the fitted maximal effect; on activation: on the % scale 0 is the no-effect control and ±100 the full control effect
In short: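 Seed C3RL4 reporter cells at 1,000 per well and incubate overnight at 37 C. Add compounds in DMSO, incubate 6 hr. Add luciferase reagent, wait 30 min at room temperature, read luminescence.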

[14] = qHTS assay to identify small molecule antagonists of the estrogen related receptor (ERR) signaling pathway from Tox21 library - cell viability counter screen (AID 1224834); further: on the % scale 0 is the no-effect control and ±100 the full control effect; nearly all actives have a fitted effect of over 30% in size
In short: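 ERR cells, 2,000/well; 6 h settle at 37 C/5% CO2; pin-tool compound transfer in DMSO; 17.5 h at 37 C; CellTiter-Fluor, 30 min; fluorescence intensity.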

[15] = target: Luciferin 4-monooxygenase (Photinus pyralis) (UniProt P08659); test: qHTS assay to identify small molecule inhibitors of firefly luciferase (AID 1224835); further: on the % scale 0 is the no-effect control and ±100 the full control effect; nearly all actives have a fitted effect of over 25% in size
In short: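 Quantitative HTS format; KM concentrations of both substrates. Purified P. pyralis FLuc activity quantified from luminescence images.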

[16] = qHTS assay to identify small molecule agonists of the constitutive androstane receptor (CAR) signaling pathway - cell viability counter screen (AID 1224836); further: on the % scale 0 is the no-effect control and ±100 the full control effect; nearly all actives have a fitted effect of over 45% in size
In short: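 HepG2 cells stably carrying hCAR and a CYP2B6-2.2kb reporter were plated 4 h, then given compounds at 15 concentrations plus PK11195 (final 0.75 uM). After 23 h at 37 C, viability was read by CellTiter-Fluor fluorescence.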

[17] = qHTS assay to identify small molecule antagonists of the constitutive androstane receptor (CAR) signaling pathway - cell viability counter screen (AID 1224837); further: on the % scale 0 is the no-effect control and ±100 the full control effect; nearly all actives have a fitted effect of over 45% in size
In short: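 Viability was measured with CellTiter-Fluor in a HepG2 line carrying stably transfected hCAR and a CYP2B6-2.2kb construct. Cells were exposed for 23 hr at 37 C to 15 compound concentrations with 50 nM CITCO as agonist.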

[18] = target: Nuclear receptor subfamily 1 group I member 3 (Homo sapiens) (UniProt Q14994); test: qHTS assay to identify small molecule antagonists of the constitutive androstane receptor (CAR) signaling pathway (AID 1224838);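 further: HepG2 cells stably expressing hCAR with CYP2B6 luciferase reporter stimulated by CITCO; on the % scale 0 is the no-effect control and ±100 the full control effect; nearly all actives have a fitted effect of over 40% in size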
In short: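 Antagonist mode used CITCO at a final 50 nM to activate CAR in human hepatoma HepG2 cells carrying stable hCAR and a 2.2 kb CYP2B6 promoter-luciferase construct. Compounds were tested at 15 concentrations over 24 h, with luminescence as the end point.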

[19] = target: Nuclear receptor ROR-gamma (Homo sapiens) (UniProt P51449); test: qHTS assay to identify small molecule antagonists of the retinoid-related orphan receptor gamma (ROR-gamma) signaling pathway (AID 1159521)
In short: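 Tet-on RORγ CHO cells carrying a ROR response element–luciferase reporter were pretreated with compounds for 2 h, then induced with 1 uM (final) doxycycline hyclate for 16 h at 37 C. Antagonism was read as decreased ONE-Glo luminescence.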

[20] = qHTS assay to identify small molecule antagonists of the retinoid acid receptor (RAR) signaling pathway - cell viability counter screen (AID 1159551); further: on the % scale 0 is the no-effect control and ±100 the full control effect; nearly all actives have a fitted effect of over 35% in size
In short: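 Cells (C3RL4) are plated, incubated overnight, dosed with compound in DMSO, then given retinol at 1 uM final. After 6 h at 37 C, CellTiter-Glo is added and luminescence read following 30 min at room temperature.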

Luciferin 4-monooxygenase (Photinus pyralis), sequence (P08659 whole entry, looked up): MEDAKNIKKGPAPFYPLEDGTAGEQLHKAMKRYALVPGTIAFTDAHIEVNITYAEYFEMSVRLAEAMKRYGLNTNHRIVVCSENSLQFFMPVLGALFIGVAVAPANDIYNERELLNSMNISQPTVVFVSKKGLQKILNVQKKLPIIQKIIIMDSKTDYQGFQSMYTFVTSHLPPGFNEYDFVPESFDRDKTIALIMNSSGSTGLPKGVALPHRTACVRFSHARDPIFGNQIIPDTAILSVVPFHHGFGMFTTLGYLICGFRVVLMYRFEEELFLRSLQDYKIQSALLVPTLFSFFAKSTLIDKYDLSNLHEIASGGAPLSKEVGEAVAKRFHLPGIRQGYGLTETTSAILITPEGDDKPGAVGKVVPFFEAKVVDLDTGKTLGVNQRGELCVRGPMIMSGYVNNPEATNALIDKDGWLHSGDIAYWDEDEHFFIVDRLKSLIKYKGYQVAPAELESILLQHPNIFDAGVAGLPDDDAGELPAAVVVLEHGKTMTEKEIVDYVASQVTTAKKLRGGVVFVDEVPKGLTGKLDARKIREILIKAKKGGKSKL
Nuclear receptor subfamily 1 group I member 3 (Homo sapiens), sequence (Q14994 whole entry, looked up): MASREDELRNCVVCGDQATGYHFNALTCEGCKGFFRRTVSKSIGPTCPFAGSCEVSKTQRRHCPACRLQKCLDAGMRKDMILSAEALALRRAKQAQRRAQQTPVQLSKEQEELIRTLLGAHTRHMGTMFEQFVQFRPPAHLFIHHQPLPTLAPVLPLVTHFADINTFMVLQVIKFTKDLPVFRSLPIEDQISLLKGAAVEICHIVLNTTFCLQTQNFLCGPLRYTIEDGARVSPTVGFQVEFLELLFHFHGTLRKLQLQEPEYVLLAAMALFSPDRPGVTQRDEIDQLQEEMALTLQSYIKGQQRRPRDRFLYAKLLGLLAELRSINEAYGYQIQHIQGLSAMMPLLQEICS
Retinoic acid receptor RXR-alpha (Homo sapiens), sequence (P19793 whole entry, looked up): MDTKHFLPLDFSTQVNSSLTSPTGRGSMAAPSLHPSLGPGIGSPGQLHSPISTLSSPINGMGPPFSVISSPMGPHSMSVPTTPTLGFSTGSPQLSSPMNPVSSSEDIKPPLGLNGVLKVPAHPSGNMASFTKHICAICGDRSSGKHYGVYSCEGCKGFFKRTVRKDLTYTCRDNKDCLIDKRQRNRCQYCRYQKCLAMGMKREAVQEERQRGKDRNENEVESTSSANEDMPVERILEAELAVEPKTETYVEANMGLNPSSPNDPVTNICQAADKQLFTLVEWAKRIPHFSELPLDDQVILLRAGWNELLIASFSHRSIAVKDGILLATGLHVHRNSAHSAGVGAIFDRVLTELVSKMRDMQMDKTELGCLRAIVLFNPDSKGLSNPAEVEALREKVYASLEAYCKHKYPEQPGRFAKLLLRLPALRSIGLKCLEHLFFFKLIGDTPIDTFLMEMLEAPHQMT

C=CCOc1cc(Cl)ccc1C(=O)NCCN(CC)CC
inactive: outcome [1] | outcome [2] | outcome [3] | outcome [4] | outcome [5] | outcome [6] | outcome [7] | outcome [8] | outcome [9] | Potency [10] | outcome [11] | Potency [12] | Potency [13] | Potency [14] | Potency [15] | outcome [16] | Potency [17] | Potency [18]

CC(CC(=O)O)CC(C)(C)C (stereo unspecified)
inactive: outcome [1] | outcome [2] | outcome [3] | outcome [4] | outcome [5] | outcome [6] | outcome [7] | outcome [19] | outcome [8] | outcome [9] | outcome [11] | outcome [20] | Potency [13] | Potency [14] | outcome [16] | Potency [17] | Potency [18]

COC(/C=C(\C)CCC=C(C)C)OC
inactive: outcome [1] | outcome [3] | outcome [4] | outcome [5] | outcome [6] | outcome [7] | outcome [19] | outcome [8] | outcome [9] | outcome [11] | Potency [12] | Potency [13] | outcome [16] | Potency [17]

CO[Si](CCCS)(OC)OC
inactive: outcome [1] | outcome [2] | outcome [3] | outcome [4] | outcome [5] | outcome [6] | outcome [7] | outcome [8] | outcome [9] | Potency [10] | outcome [11] | outcome [20] | Potency [12] | Potency [13] | Potency [15] | outcome [16] | Potency [17]

CCCCC(CC)CNC(=O)CC(C)OC(=O)CCC(=O)O (stereo unspecified)
active: Potency [13] 29.8 µM
inactive: outcome [1] | outcome [2] | outcome [3] | outcome [4] | outcome [5] | outcome [6] | outcome [7] | outcome [8] | outcome [9] | Potency [10] | outcome [11] | outcome [20] | Potency [12] | Potency [14] | outcome [16] | Potency [17] | Potency [18]

CNC(=O)NC
inactive: outcome [1] | outcome [3] | outcome [4] | outcome [5] | outcome [6] | outcome [7] | outcome [8] | outcome [9] | Potency [10] | outcome [11] | outcome [20] | Potency [12] | Potency [13] | Potency [14] | Potency [15] | outcome [16] | Potency [17]

CCCCCC1CCCC(=O)O1 (stereo unspecified)
inactive: outcome [1] | outcome [3] | outcome [4] | outcome [5] | outcome [6] | outcome [7] | outcome [8] | outcome [9] | Potency [10] | outcome [11] | outcome [20] | Potency [13] | Potency [14] | Potency [15] | outcome [16] | Potency [17]

COc1cccc2sc(N)nc12
inactive: outcome [1] | outcome [2] | outcome [3] | outcome [4] | outcome [5] | outcome [6] | outcome [7] | outcome [19] | outcome [8] | outcome [9] | outcome [11] | outcome [20] | Potency [13] | Potency [14] | Potency [15] | Potency [17] | Potency [18]

Nc1c(NC/C=C\COc2cc(CN3CCCCC3)ccn2)c(=O)c1=O
inactive: outcome [1] | outcome [2] | outcome [3] | outcome [4] | outcome [5] | outcome [6] | activity, negative = cytotoxicity [7] 0% [at 19 µM] | activity change, negative = inhibition [19] -0.0898% [at 19 µM] | viability change, negative = cytotoxic [8] -1.48% [at 15.8 µM] | activation [9] -3.62% [at 15.8 µM] | activity change, negative = cytotoxicity [11] 0.401% [at 15.8 µM] | activity change, negative = cytotoxicity [20] 3.28% [at 19 µM] | activity, negative = inhibition [12] -5.94% [at 19 µM] | Potency [13] | viability change, negative = cytotoxic [14] -12.4% [at 19 µM] | activity, negative = inhibition [18] 4.07% [at 19 µM]

CCCOCCOCCOCCO
inactive: outcome [1] | outcome [2] | outcome [3] | outcome [4] | outcome [5] | outcome [6] | outcome [7] | outcome [8] | outcome [9] | Potency [10] | outcome [11] | outcome [20] | Potency [12] | Potency [13] | Potency [14] | Potency [15] | outcome [16]

O=C(CN1CCN(Cc2ccc3c(c2)OCO3)CC1)N1c2ccccc2Sc2ccccc21
inactive: outcome [1] | outcome [3] | outcome [4] | outcome [5] | outcome [6] | outcome [7] | outcome [19] | outcome [8] | outcome [9] | outcome [11] | outcome [20] | Potency [13] | Potency [14] | Potency [15] | Potency [17] | Potency [18]

CCCCCCCCCCCCOC(C)=O
inactive: outcome [1] | outcome [2] | outcome [3] | outcome [4] | outcome [5] | outcome [6] | outcome [7] | outcome [8] | outcome [9] | Potency [10] | outcome [11] | outcome [20] | Potency [12] | Potency [13] | Potency [14] | Potency [15] | Potency [17]

CC(C)C(=O)Nc1cccc(C(F)(F)F)c1
inactive: outcome [1] | outcome [3] | outcome [4] | outcome [5] | outcome [6] | outcome [7] | outcome [8] | outcome [9] | Potency [10] | outcome [11] | Potency [13] | Potency [14] | outcome [16] | Potency [17] | Potency [18]

O=CN1CCOCC1
inactive: outcome [1] | outcome [2] | outcome [3] | outcome [4] | outcome [5] | outcome [6] | outcome [7] | outcome [19] | outcome [8] | outcome [9] | outcome [11] | Potency [12] | Potency [13] | Potency [14] | Potency [15] | outcome [16] | Potency [17]

C=C(C)C(=O)OC1CC(C)CC(C)(C)C1 (stereo unspecified)
inactive: outcome [1] | outcome [3] | outcome [4] | outcome [5] | outcome [6] | outcome [7] | outcome [8] | outcome [9] | Potency [10] | outcome [11] | Potency [12] | Potency [13] | Potency [14] | outcome [16] | Potency [17]

COc1ccc(OC)c(NC(=O)CC(C)=O)c1
inactive: outcome [1] | outcome [2] | outcome [3] | outcome [4] | outcome [5] | outcome [6] | outcome [7] | outcome [8] | outcome [9] | Potency [10] | outcome [11] | outcome [20] | Potency [12] | Potency [13] | Potency [14] | Potency [15] | outcome [16] | Potency [17] | Potency [18]
